Results: the supplement of paper PMC10849652
The full data set covers some 8,800 targets. This sample favours those with a hit. About 0.5% of all pairs of compound and target were hits. Unmarked numbers belong to inactive results.

Key:
Assay in all cases: log2 fold change, soluble protein after heating vs DMSO (PISA); higher = thermal stabilisation; K562 lysate, 10 uM; active = over 0.2 and 3.5 SD of the protein, either way, in both replicates (recomputed)
[1] = compound: CCCS(=O)(=O)Nc1ccc(F)c(C(=O)c2c[nH]c3ncc(-c4ccc(Cl)cc4)cc23)c1F [vemurafenib]
Procedure, shortened: (§1)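 Following dounce homogenisation of K562 pellets in PBS pH 7.4 with 1 mM MgCl2, crude extract at 1 mg/mL protein was incubated for 30 min with 10 μM compound. Aliquots were then heated for 3 min over 48°C-58°C and pooled, NP-40 was added to 0.5% at 4°C, and soluble protein was recovered as the supernatant at 21,000xg for 90 min. Channel-sum-equalised TMTpro 16plex LC-MS/MS quantified this protein. Each value, from duplicates, is a log-two fold change in thermal stability relative to solvent controls.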

[2] = compound: CCCS(=O)(=O)Nc1ccc(F)c(C(=O)c2c[nH]c3ncc(Cl)cc23)c1F
Procedure, shortened: as §1

[3] = compound: CCN(CCCOc1ccc2c(Nc3cc(CC(=O)Nc4cccc(F)c4)[nH]n3)ncnc2c1)CCOP(=O)(O)O [barasertib]
Procedure, shortened: as §1

[4] = compound: CC[C@@H]1C(=O)N(C)c2cnc(Nc3ccc(C(=O)NC4CCN(C)CC4)cc3OC)nc2N1C1CCCC1
Procedure, shortened: as §1

[5] = compound: CC[C@@H]1C(=O)N(C)c2cnc(Nc3ccc(C(=O)N[C@H]4CC[C@H](N5CCN(CC6CC6)CC5)CC4)cc3OC)nc2N1C(C)C [volasertib]
Procedure, shortened: as §1

[6] = compound: CCn1cc(-c2ccnc3[nH]c(-c4cccc(CN(C)C)c4)cc23)c(-c2ccc(NC(=O)N(C)C)cc2)n1
Procedure, shortened: as §1

[7] = compound: CN1CCC(CNc2ccc3ncc(-c4cccc(OC(F)(F)F)c4)n3n2)CC1
Procedure, shortened: as §1

[8] = compound: CN1CCN(CCOc2cc(OC3CCOCC3)c3c(Nc4c(Cl)ccc5c4OCO5)ncnc3c2)CC1 [saracatinib]
Procedure, shortened: as §1

[9] = compound: CN1CCN(c2nc(C3=C(c4c[nH]c5ccccc45)C(=O)NC3=O)c3ccccc3n2)CC1 [sotrastaurin]
Procedure, shortened: as §1

[10] = compound: CCn1c(C(=O)N(C2CC2)C2CC2)cc2c3c(ncn3C)c(Nc3cc(C)n(C)n3)nc21
Procedure, shortened: as §1

Chain of UniProt Q8N4N3 (Q8N4N3 whole entry, looked up): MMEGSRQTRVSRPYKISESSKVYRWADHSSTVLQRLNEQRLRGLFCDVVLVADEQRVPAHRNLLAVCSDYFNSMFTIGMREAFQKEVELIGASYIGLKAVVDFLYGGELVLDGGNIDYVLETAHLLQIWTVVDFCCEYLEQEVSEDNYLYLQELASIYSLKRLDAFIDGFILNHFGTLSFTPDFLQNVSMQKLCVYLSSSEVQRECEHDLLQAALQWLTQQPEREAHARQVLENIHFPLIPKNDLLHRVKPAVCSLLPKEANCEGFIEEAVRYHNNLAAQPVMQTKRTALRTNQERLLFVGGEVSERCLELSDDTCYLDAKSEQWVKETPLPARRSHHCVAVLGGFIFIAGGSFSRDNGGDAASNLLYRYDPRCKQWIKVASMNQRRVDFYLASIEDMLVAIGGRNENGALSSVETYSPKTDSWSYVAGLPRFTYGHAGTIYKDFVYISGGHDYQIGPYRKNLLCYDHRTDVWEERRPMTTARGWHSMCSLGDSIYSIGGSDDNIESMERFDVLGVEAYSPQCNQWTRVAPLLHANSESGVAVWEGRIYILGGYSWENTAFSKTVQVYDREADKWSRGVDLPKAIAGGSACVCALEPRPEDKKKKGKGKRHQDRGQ
Chain of UniProt Q92615 (Q92615 whole entry, looked up): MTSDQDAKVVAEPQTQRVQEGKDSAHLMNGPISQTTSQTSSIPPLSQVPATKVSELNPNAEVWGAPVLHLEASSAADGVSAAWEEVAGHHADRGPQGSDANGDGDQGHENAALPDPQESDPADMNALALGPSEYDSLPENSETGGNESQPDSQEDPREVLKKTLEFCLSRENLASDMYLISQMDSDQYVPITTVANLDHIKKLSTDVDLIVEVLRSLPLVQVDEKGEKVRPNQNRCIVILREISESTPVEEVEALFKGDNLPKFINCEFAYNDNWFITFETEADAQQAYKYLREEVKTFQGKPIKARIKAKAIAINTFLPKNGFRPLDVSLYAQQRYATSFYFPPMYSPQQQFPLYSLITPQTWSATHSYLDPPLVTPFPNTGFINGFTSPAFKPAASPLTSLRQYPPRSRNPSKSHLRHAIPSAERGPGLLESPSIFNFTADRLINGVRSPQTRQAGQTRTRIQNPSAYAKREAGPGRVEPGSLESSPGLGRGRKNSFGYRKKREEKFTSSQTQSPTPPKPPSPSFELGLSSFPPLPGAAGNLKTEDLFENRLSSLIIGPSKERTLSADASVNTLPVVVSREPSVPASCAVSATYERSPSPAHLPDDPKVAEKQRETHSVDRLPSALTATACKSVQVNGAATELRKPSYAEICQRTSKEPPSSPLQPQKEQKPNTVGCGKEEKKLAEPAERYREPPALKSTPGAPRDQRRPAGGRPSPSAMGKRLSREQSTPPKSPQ
Chain of UniProt P49137 (P49137 whole entry, looked up): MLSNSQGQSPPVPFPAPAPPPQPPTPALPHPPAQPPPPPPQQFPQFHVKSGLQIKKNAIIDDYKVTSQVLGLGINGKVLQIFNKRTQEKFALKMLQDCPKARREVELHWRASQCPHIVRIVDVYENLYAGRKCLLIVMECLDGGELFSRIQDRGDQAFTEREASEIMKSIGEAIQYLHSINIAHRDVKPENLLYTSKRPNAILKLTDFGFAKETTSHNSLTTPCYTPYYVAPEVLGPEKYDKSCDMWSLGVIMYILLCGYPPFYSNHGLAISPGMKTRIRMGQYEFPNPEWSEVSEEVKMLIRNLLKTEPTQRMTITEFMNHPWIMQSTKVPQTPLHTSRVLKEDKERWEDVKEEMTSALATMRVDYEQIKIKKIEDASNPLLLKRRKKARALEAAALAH
Chain of UniProt Q9BTE3 (Q9BTE3 whole entry, looked up): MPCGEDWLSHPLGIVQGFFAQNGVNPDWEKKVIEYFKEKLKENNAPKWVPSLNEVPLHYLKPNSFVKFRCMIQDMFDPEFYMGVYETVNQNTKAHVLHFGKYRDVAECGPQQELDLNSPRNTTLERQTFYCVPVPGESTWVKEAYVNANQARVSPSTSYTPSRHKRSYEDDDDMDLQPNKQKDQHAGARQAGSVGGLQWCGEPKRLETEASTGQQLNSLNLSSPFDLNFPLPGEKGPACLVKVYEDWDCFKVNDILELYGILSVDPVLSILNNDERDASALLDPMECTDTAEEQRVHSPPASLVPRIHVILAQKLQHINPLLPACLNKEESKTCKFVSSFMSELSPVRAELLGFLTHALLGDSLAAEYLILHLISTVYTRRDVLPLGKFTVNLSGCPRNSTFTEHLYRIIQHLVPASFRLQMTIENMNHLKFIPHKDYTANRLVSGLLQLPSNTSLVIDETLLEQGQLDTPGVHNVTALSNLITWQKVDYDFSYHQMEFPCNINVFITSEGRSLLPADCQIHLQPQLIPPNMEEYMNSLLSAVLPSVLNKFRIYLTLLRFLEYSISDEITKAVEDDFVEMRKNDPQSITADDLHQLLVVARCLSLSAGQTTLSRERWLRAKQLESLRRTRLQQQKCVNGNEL
Chain of UniProt O75970 (O75970 whole entry, looked up): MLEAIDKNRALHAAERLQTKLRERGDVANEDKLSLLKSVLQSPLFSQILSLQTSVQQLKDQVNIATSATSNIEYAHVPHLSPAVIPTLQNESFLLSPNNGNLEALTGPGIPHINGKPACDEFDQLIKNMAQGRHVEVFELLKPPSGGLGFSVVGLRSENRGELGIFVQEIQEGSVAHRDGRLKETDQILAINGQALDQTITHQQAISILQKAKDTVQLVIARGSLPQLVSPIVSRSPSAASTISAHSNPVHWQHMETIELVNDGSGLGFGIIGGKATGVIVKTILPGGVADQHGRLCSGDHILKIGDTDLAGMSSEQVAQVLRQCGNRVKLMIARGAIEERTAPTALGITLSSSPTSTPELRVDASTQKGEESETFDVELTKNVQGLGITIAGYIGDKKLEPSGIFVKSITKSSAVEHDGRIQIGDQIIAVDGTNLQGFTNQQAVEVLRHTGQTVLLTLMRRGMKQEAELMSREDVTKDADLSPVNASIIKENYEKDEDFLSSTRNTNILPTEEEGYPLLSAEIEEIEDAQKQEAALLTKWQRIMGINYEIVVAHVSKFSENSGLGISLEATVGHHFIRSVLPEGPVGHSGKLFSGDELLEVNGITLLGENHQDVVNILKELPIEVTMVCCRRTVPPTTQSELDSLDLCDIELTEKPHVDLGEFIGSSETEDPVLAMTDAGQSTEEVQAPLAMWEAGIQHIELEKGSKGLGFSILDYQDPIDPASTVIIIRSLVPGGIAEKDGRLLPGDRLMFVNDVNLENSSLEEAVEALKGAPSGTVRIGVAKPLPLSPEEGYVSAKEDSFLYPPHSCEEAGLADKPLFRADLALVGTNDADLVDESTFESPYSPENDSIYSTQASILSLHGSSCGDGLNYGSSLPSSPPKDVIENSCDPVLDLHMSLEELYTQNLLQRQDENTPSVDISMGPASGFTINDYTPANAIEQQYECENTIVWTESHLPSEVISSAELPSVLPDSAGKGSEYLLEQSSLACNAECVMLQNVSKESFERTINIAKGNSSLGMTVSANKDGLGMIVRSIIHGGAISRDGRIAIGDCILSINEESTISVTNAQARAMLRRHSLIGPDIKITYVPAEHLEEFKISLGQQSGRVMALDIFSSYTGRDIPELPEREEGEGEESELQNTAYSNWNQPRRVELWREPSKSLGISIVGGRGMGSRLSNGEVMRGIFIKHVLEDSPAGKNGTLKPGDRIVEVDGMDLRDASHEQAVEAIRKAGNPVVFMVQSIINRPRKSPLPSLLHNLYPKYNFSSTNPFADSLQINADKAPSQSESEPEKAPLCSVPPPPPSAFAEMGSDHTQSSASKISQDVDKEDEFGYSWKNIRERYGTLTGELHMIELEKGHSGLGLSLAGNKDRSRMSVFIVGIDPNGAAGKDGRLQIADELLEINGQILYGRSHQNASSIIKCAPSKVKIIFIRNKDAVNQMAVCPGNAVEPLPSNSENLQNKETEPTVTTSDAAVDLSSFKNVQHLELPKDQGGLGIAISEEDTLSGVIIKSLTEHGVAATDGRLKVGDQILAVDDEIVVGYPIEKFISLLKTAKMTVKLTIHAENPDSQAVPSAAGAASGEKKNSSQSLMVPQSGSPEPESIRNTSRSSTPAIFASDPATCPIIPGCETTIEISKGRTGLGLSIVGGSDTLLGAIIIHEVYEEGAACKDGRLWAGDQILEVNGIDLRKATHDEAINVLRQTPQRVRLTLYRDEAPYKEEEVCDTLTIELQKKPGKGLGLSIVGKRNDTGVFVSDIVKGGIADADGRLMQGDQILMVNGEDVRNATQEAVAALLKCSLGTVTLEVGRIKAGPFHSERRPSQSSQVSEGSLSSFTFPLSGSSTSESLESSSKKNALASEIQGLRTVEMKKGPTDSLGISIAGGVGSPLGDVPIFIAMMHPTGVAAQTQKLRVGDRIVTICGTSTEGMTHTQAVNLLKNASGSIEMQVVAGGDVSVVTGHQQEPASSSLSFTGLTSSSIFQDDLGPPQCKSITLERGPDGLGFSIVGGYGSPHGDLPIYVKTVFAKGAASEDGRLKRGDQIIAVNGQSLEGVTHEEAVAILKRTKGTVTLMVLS
Chain of UniProt A9UHW6 (A9UHW6 whole entry, looked up): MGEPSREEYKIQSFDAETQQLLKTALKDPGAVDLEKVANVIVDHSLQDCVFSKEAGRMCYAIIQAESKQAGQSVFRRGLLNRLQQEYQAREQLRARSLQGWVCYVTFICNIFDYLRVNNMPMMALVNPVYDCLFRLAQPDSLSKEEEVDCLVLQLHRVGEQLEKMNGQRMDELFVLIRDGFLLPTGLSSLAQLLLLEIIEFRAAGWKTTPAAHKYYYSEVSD
Chain of UniProt P10620 (P10620 whole entry, looked up): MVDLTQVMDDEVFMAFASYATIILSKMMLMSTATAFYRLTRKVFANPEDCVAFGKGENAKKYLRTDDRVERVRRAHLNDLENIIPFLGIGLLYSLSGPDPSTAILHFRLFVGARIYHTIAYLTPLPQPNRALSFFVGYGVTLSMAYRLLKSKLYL
Chain of UniProt Q16553 (Q16553 whole entry, looked up): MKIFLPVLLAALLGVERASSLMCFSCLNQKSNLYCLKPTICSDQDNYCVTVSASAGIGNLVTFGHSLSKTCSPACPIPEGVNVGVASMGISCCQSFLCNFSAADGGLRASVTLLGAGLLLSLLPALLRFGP

Target | log2 fold change [1] | log2 fold change [2] | log2 fold change [3] | log2 fold change [4] | log2 fold change [5] | log2 fold change [6] | log2 fold change [7] | log2 fold change [8] | log2 fold change [9] | log2 fold change [10]
MARCHF6 (UniProt O60337) | 0.043 | 0.052 | 0.233 | 0.038 | 0.078 | -0.023 | 0.013 | -0.13 | 0.034 | –
MMS22L (UniProt Q6ZRQ5) | -0.044 | 0.013 | 0.083 | -0.182 | -0.119 | 0.077 | -0.083 | 0.092 | 0.012 | –
KLHL12 isoform 2 (UniProt Q53G59) | 0.038 | 0.061 | -0.413 (active) | – | -0.045 | – | – | 0.064 | -0.045 | 0.118
MCMBP isoform 2 (UniProt Q9BTE3) | -0.039 | 0.081 | -0.096 | 0.059 | -0.004 | – | – | -0.036 | -0.015 | 0.047
LY6E (UniProt Q16553) | 0.068 | 0.026 | -0.02 | -0.055 | 0.022 | -1.86 (active) | 0.533 | – | – | –
MAP1S (UniProt Q66K74) | -0.004 | 0.041 | 0.002 | -0.035 | -0.024 | -0.056 | -0.022 | 0.038 | 0.037 | -0.01
METTL2A (UniProt Q96IZ6) | 0.073 | 0.058 | 0.023 | -0.046 | -0.015 | 0.06 | -0.113 | -0.004 | 0.011 | -0.011
MIF4GD isoform 3 (UniProt A9UHW6) | 0.016 | 0.009 | 0.051 | -0.019 | -0.012 | 0.028 | 0.015 | 0.02 | 0.017 | 0.037
MAT2B (UniProt Q9NZL9) | 0.036 | 0.016 | 0.001 | -0.019 | -0.006 | 0.13 | 0 | -0.018 | 0.013 | -0.015
MPDZ (UniProt O75970) | 0.059 | 0.03 | – | 0 | -0.026 | 0.129 | -0.017 | 0.088 | 0.209 | -0.115
LDAH isoform 2 (UniProt Q9H6V9) | 0.077 | 0.125 | 0.018 | 0.003 | -0.036 | -0.013 | -0.018 | 0.016 | -0.01 | -0.004
MAP2K7 isoform 4 (UniProt O14733) | 0.073 | 0.087 | -0.02 | 0.016 | -0.04 | 0.004 | -0.02 | 0.032 | 0.02 | 0.042
MGST1 (UniProt P10620) | 0.015 | 0.018 | 0.027 | 0.097 | 0.07 | 0.279 (active) | -0.069 | 0.068 | -0.013 | -0.036
LRRC7 (UniProt Q96NW7) | 0.112 | -0.024 | 0.062 | 0.056 | 0.047 | -0.033 | -0.043 | -0.044 | -0.012 | -0.008
MED14 (UniProt O60244) | -0.078 | 0.003 | 0.015 | -0.084 | -0.023 | -0.008 | 0.009 | -0.001 | 0.008 | 0.008
KRAS (UniProt P01116) | 0.061 | 0.019 | – | 0.019 | 0.063 | -0.278 (active) | 0.06 | 0.066 | 0.012 | -0.053
MRPL12 (UniProt P52815) | 0.01 | -0.026 | 0.181 | 0.036 | 0.103 | -0.412 (active) | -0.032 | 0.004 | 0.015 | -0.019
MAP4K5 (UniProt Q9Y4K4) | 0.185 | -0.011 | 0.23 | – | -0.069 | 0 | -0.007 | 0.01 | – | 0.014
LIMS1 isoform 3 (UniProt P48059) | -0.055 | -0.006 | 0.014 | 0.008 | 0.024 | -0.005 | 0.045 | 0.014 | -0.162 | -0.002
MAP4 isoform 5 (UniProt P27816) | -0.019 | -0.035 | -0.038 | 0.069 | 0.044 | – | – | 0.041 | -0.04 | -0.266
KRIT1 (UniProt O00522) | -0.084 | 0.051 | -0.084 | -0.009 | 0.036 | – | – | -0.103 | 0.049 | -0.052
MRPL35 (UniProt Q9NZE8) | 0.091 | -0.001 | 0.021 | – | 0.013 | -0.124 | -0.011 | 0.04 | -0.019 | 0.005
MAPKAPK2 (UniProt P49137) | 0.011 | -0.043 | 0 | -0.015 | -0.032 | -0.032 | 0.002 | -0.037 | -0.015 | 0.009
KLHL36 (UniProt Q8N4N3) | 0.024 | 0.106 | -0.088 | 0.077 | -0.127 | -0.006 | -0.048 | -0.031 | 0.099 | 0.1
LARP4B (UniProt Q92615) | -0.014 | 0.011 | -0.033 | -0.029 | -0.042 | -0.116 | 0.038 | 0.011 | -0.019 | 0.08
KLC4 isoform 3 (UniProt Q9NSK0) | -0.038 | 0.02 | -0.008 | 0.038 | -0.029 | 0.011 | -0.018 | -0.012 | 0.003 | 0.052
KLC1 isoform 6 (UniProt Q07866) | 0.003 | 0.004 | -0.002 | 0.012 | -0.04 | 0.019 | -0.063 | 0.015 | -0.011 | 0
MINDY1 isoform 3 (UniProt Q8N5J2) | -0.049 | -0.26 | -0.201 | 0.059 | -0.041 | – | – | 0.076 | 0.074 | -0.106
KNSTRN (UniProt Q9Y448) | -0.012 | 0.021 | 0.022 | 0.01 | 0.004 | 0.063 | -0.095 | 0.009 | -0.03 | 0.086
